Bioassay records (PubChem)
MITF inh: blocks human microphthalmia-associated transcription factor. AlphaScreen MITF homodimerization, bead proximity signal. O75030. 650,000 tested, 0.91% active. inhibition, % at 2.6 µM. AID 1259374; in the data active means inhibition above about 50%;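 further: 0% = vehicle wells with protein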
GPR151 activ: activators of human GPR151 | PathHunter beta-arrestin GPR151 cells, luminescence | Q8TDV0 | AID 1508602 | 650,000 tested, 1% active | activation, % at 11.2 µM; in the data active means activation above about 4.9%;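 further: 0% = median of compound wells and 100% = cells with positive control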
Target sequence (Q8TDV0 whole entry, looked up): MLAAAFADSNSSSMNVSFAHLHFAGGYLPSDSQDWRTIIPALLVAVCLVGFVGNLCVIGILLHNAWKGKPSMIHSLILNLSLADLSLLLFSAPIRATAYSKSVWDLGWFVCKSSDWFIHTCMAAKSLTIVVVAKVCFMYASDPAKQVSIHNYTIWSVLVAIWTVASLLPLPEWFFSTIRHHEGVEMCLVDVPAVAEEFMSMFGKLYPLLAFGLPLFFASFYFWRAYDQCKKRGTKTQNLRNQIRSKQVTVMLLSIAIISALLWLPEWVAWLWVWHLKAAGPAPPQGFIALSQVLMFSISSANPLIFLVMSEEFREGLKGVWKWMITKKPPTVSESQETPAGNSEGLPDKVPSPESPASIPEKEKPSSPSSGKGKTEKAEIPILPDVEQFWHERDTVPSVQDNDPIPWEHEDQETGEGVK
FBW7 act: activators of human E3 ligase FBW7. Q969H0. AlphaScreen FBW7–phospho-cyclin E peptide binding, activator screen. normalized activity (activation), % at 26.1 µM. 650,000 tested, 0.13% active; in the data active means normalized activity above about 1.9%;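 further: purified mutant Fbw7 with reduced substrate affinity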
TEAD-YAP inh: TEAD-YAP interaction inhibition | 640,000 tested, 1.4% active | inhibition, % at 9.12 µM | HEK-TIYL cells, TEAD-Gal4/YAP UAS-luciferase luminescence; in the data active means inhibition above about 32%;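 further: 0% = median of test compound wells and 100% = reference inhibitor wells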
GPR151 confirm: human GPR151 activation, confirmation screen | shares compounds with GPR151 activ | GPR151 PathHunter beta-arrestin cells, luminescence, 90 min; % of EA-reagent control over plate median | activation, % at 11.2 µM | 6,700 tested, under 10 active;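 active means mean percent activation across replicates above the confirmation screen cutoff of 4.91%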
GPR119 ag: activates human GPR119 in a GPR151 counter-screen. shares compounds with GPR151 activ. GPR119 PathHunter beta-arrestin cells, luminescence, 90 min; 0 = compound-well median, 100 = enzyme-acceptor control. activation, % at 11.2 µM. 6,700 tested, 0.3% active. AID 1508611;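 active means mean percent activation in the counterscreen above 29.09%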;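 further: counterscreen on off-target GPR119 to flag nonselective hits from the GPR151 activator screen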
* marks the source's active call; other numbers are inactive results; nt = no result shown. In the library only some 3.4% were active in any assay of this set; here they are far more common.

SMILES	MITF inh	GPR151 activ	FBW7 act	TEAD-YAP inh	GPR151 confirm	GPR119 ag
CSCC(=O)N1CCCC(C(=O)Nc2ccc(-c3cccc(F)c3)cc2)C1 (stereo not drawn)	-6	5.6*	0	-38	1	5
CC(=O)Nc1ccc2c(c1)OCCOCCOc1ccc(NC(C)=O)cc1OCCOCCO2	12	1	0	-5	nt	nt
COc1ccccc1N1C(=O)/C(=C2/C(=O)N(C(C)=O)c3ccccc32)SC1=S	23	6.5*	0	-5	-2	-9
O=C(NC(c1ccccc1Cl)c1ccc2cccnc2c1O)c1ccccc1 (stereo not drawn)	-4	7.5*	-1	72*	0	1
C=CCNS(=O)(=O)c1cc(C(=O)Nc2ccc(OCC)cc2)ccc1F	7	5.7*	0	26	0	-1
O=C(NCc1ccc(F)cc1)c1ccc2nc(-c3cccs3)c(-c3cccs3)nc2c1	2	4.9*	0	11	0	3
COc1ccc(-n2nnnc2SCC(=O)Nc2ccc3c(c2)OCCO3)cc1OC	-3	-1	0	1	nt	nt
COc1ccc(/C=C/C(=O)Nc2nc3ccccc3n2C)cc1	17	-1	0	-17	nt	nt
COc1cccc(-c2nc3ccccc3c(=O)n2NC(=O)Cn2nc(C(F)(F)F)c(Br)c2C)c1	0	1	0	-1	nt	nt
CCc1ccccc1N(CC(=O)Nc1ccccc1Cl)S(C)(=O)=O	-5	14*	0	4	-1	1
O=C(c1ccc([N+](=O)[O-])cc1)N1CCC(C(=O)N2CCN(c3ccccc3)CC2)CC1	10	11*	0	1	0	0
COc1cccc(/C=C/C(=O)Nc2ccc3nc(N4CCCCC4)cc(C)c3c2)c1OC	0	5.4*	0	-17	1	10
COc1cccc(NC(=S)Nc2ccccc2OC)c1	16	13*	0	-8	1	-1
CCN(CC)c1nc(NCc2cccc(C(F)(F)F)c2)nc(NCc2ccc3c(c2)OCO3)n1	7	6.4*	0	-6	0	-10
Cc1ccc(/C=C2/CN(C)C/C(=C/c3ccc(C)o3)C2=O)o1	0	0	0	2	nt	nt
CCn1ccnc1CNC(=O)CCc1nnc(-c2ccc(C)s2)o1	9	-1	0	-12	nt	nt
Cc1ccc(C(=O)N2CCN(C=O)CC2)c(Cl)c1	16	6.5*	0	4	0	-4
O=C(O)c1ccc2c(=O)[nH]c(CSc3nnc(Nc4ccccc4)s3)nc2c1	23	8.4*	0	8	1	6
CC(=O)Nc1ccc(C(=O)Nc2ccc(CC(=O)O)cc2)cc1	3	0	0	2	nt	nt
COc1cccc(C(=O)Nc2c3c(nn2-c2ccc(Oc4ccccc4)cc2)CSC3)c1	8	-1	1	6	nt	nt
CCn1c(C)cc(C=C2C(=O)c3ccccc3C2=O)c1C	-4	8.2*	0	66*	0	-26
CCN(CC)C(=O)c1sc(NC(=O)c2ccc(F)cc2)c(C(=O)OC)c1C	-8	5.1*	0	1	0	-8
Nc1ccc2nc(-c3ccc(N=Cc4cc([N+](=O)[O-])cc([N+](=O)[O-])c4O)cc3)[nH]c2c1	1	7.0*	0	2	0	3
CSc1ncc(Cl)c(C(=O)N2CCN(C)CC2)n1	-13	0	0	4	nt	nt
Cn1c(Nc2ccc(N3CCC(C(=O)NCCc4ccc(O)cc4)CC3)nn2)nc2ccccc21	-6	-2	0	15	nt	nt
Cc1ccc(Nc2nnc(SCC(N)=O)s2)cc1C	-2	3	0	-13	nt	nt
CC(C)C(NC(=O)c1ccc(F)cc1)C(=O)O (stereo not drawn)	3	-1	0	1	nt	nt
CCCCCn1c(SCc2ccncc2)nc2cc(C(=O)NCc3cccc(Cl)c3)ccc2c1=O	5	5.1*	0	2	-1	-11
O=C(NCC1CCCO1)C1CCN(C(=O)N2CCOc3ccccc32)CC1 (stereo not drawn)	8	9.7*	0	3	0	-10
Cc1c(N2C(=O)c3ccc(C(=O)O)cc3C2=O)cccc1[N+](=O)[O-]	-14	1	0	-3	nt	nt
